In all, about 39,000 compounds went through this assay and about 3,300 (8.5%) were called active. For the sample, actives were picked, then their nearest neighbours and some compounds at random.
These compounds were tested on HepG2 (assay: cytotoxicity call (relative viability < 0.9)). Details: 10 µM.
COc1ccc(S(=O)(=O)N(C)C[C@@H]2Oc3c(NS(=O)(=O)c4ccccc4)cccc3C(=O)N([C@H](C)CO)C[C@@H]2C)cc1 was tested, and the cytotoxicity call was “inactive”. For CN(C)CCCN1C(=O)[C@@]2(Cc3ccccc31)c1ccccc1C(=O)N(Cc1ccccc1)[C@H]2c1ccc(CO)cc1, the cytotoxicity call was “inactive”. With Cc1c(C)n2c3c(=O)n(C)c(=O)n(C)c3nc2n1CCN1CCOCC1 the cytotoxicity call was “inactive”. For CCCN1C[C@H](C)[C@@H](OC)CN(C)C(=O)c2cc(NS(=O)(=O)c3cn(C)cn3)ccc2OC[C@H]1C, the cytotoxicity call was “inactive”. C[C@@H]1CN([C@@H](C)CO)C(=O)c2cc(NC(=O)Nc3ccc(C(F)(F)F)cc3)ccc2O[C@H]1CN(C)Cc1ccc(Oc2ccccc2)cc1 was tested, and the cytotoxicity call was “active”. O=C(CCCCCCC(=O)Nc1ccc([C@H]2O[C@@H](CSc3nc4ccccc4o3)C[C@H](c3ccccc3)O2)cc1)NO was tested, and the cytotoxicity call was “active”. O=C(C[C@H]1CC[C@H]2[C@@H](COC[C@@H](O)CN2S(=O)(=O)c2cccc(F)c2)O1)NCc1ccc2c(c1)OCO2 was tested, and the cytotoxicity call was “inactive”. For O=C1CCC(C(=O)N2CSCC2C(=O)O)N1 (stereo not drawn), the cytotoxicity call was “active”. For c1nc2c(c(N3CCOCC3)n1)CCNCC2, the cytotoxicity call was “inactive”. With C[C@@H]1CN([C@@H](C)CO)C(=O)c2cc(NS(=O)(=O)c3ccccc3)ccc2O[C@H]1CN(C)Cc1ccc(-c2ccccc2)cc1 the cytotoxicity call was “active”. In the case of COc1ccc(NC(=O)Nc2ccc3c(c2)CC(=O)N([C@H](C)CO)C[C@@H](C)[C@@H](CN(C)Cc2ccc(C(F)(F)F)cc2)O3)cc1, the cytotoxicity call is reported as “active”. For C[C@@H]1CN([C@H](C)CO)C(=O)c2cc(-c3cncnc3)cnc2O[C@@H]1CN(C)C(=O)Nc1ccc2c(c1)OCO2, the cytotoxicity call was “inactive”. In the case of C[C@H]1CCCCO[C@@H](CN(C)C)[C@@H](C)CN([C@@H](C)CO)C(=O)c2cc(NC(=O)CCCN(C)C)ccc2O1, the cytotoxicity call is reported as “inactive”. With C[C@H](CO)N1C[C@H](C)[C@@H](CN(C)C(=O)NC2CCCCC2)OCCCC[C@H](C)Oc2ccc(NC(=O)Nc3ccccc3)cc2C1=O the cytotoxicity call was “inactive”. With Cc1ccccc1OCC(O)CO (stereo not drawn) the cytotoxicity call was “active”. With CC12CC(OC1=O)C1(C)CCC3(C)C(=CCC4C5(C)CCC(O)C(C)(C)C5CCC43C)C1C2 (stereo not drawn) the cytotoxicity call was “inactive”. For C[C@H](CO)N1C[C@H](C)[C@H](CN(C)Cc2ccc(Oc3ccccc3)cc2)Oc2ccc(NC(=O)NC3CCCCC3)cc2CC1=O, the cytotoxicity call was “inactive”. In the case of C[C@@H]1CN([C@H](C)CO)S(=O)(=O)c2ccc(C#Cc3ccc(F)cc3)cc2O[C@@H]1CN(C)S(=O)(=O)c1ccc(F)cc1, the cytotoxicity call is reported as “inactive”. C[C@@H]1CCCCO[C@H](CN(C)Cc2ccc(C(=O)O)cc2)[C@H](C)CN([C@H](C)CO)C(=O)c2cc(NC(=O)Nc3ccc4c(c3)OCO4)ccc2O1 was tested, and the cytotoxicity call was “inactive”. With O=C(C[C@H]1C=C[C@@H](NC(=O)c2ccc3c(c2)OCO3)[C@@H](CO)O1)NCc1ccc(Oc2ccccc2)cc1 the cytotoxicity call was “inactive”. C[C@@H]1CN([C@@H](C)CO)C(=O)Cc2cc(NC(=O)Nc3ccc4c(c3)OCO4)ccc2O[C@@H]1CN(C)Cc1ccc(Cl)c(Cl)c1 was tested, and the cytotoxicity call was “inactive”. With CCNC(=S)N1CCCC[C@@H]1CO the cytotoxicity call was “inactive”. For C[C@H]1CCCCO[C@@H](CN(C)Cc2ccc(C(F)(F)F)cc2)[C@@H](C)CN([C@@H](C)CO)C(=O)c2cc(NS(=O)(=O)c3ccc(Cl)cc3)ccc2O1, the cytotoxicity call was “inactive”. C[C@@H]1CCCCO[C@H](CN(C)C(=O)Cc2ccccc2)[C@@H](C)CN([C@@H](C)CO)C(=O)c2cc(NC(=O)Nc3ccc(C(F)(F)F)cc3)ccc2O1 was tested, and the cytotoxicity call was “inactive”. In the case of C[C@@H]1CN([C@H](C)CO)C(=O)c2cc(NC(=O)NC3CCCCC3)ccc2O[C@H]1CN(C)C(=O)Nc1cccc2ccccc12, the cytotoxicity call is reported as “inactive”. C[C@@H]1CCCCO[C@@H](CN(C)S(=O)(=O)c2cccs2)[C@@H](C)CN([C@@H](C)CO)C(=O)c2cc(NC(=O)Nc3ccc(F)cc3)ccc2O1 was tested, and the cytotoxicity call was “inactive”. CCC1(O)CC2CN(CCc3c([nH]c4ccccc34)C(C(=O)OC)(c3cc4c(cc3OC)N(C)C3C(O)(C(=O)OC)C(OC(C)=O)C5(CC)C=CCN6CCC43C65)C2)C1.O=S(=O)(O)O (stereo not drawn) was tested, and the cytotoxicity call was “active”. Cc1ccc(S(=O)(=O)N[C@H]2C=C[C@@H](CC(=O)NCCN3CCCCC3)O[C@@H]2CO)cc1 was tested, and the cytotoxicity call was “inactive”. In the case of C[C@H]1CN([C@@H](C)CO)C(=O)c2cc(NC(=O)Cc3ccccc3)ccc2O[C@H]1CN(C)Cc1ccc(Oc2ccccc2)cc1, the cytotoxicity call is reported as “inactive”. With C[C@@H]1CN([C@@H](C)CO)C(=O)c2cc(NC(=O)Nc3ccc(C(F)(F)F)cc3)ccc2O[C@@H](C)CCCCO[C@H]1CN(C)CC1CCCCC1 the cytotoxicity call was “inactive”. In the case of C[C@H](CO)N1C[C@H](C)[C@H](CN(C)C(=O)CCCN(C)C)OCc2cn(nn2)CCCC1=O, the cytotoxicity call is reported as “inactive”. For N[C@H]1CCC[C@@H]1Cc1ccc(F)cc1, the cytotoxicity call was “inactive”. For CC(C)NC(=O)Nc1ccc2c(c1)C(=O)N([C@H](C)CO)C[C@H](C)[C@@H](CN(C)C(=O)Nc1cccc3ccccc13)OCCCC[C@H](C)O2, the cytotoxicity call was “inactive”. In the case of O=C(O)c1cccnc1Nc1cccc(C(F)(F)F)c1, the cytotoxicity call is reported as “inactive”. For COc1cccc(S(=O)(=O)N(C)C[C@@H]2Oc3ncc(-c4ccccc4)cc3C(=O)N([C@H](C)CO)C[C@@H]2C)c1, the cytotoxicity call was “inactive”. With COc1ccc(S(=O)(=O)N(C)C[C@@H]2Oc3c(NC(=O)Nc4c(C)noc4C)cccc3C(=O)N([C@H](C)CO)C[C@@H]2C)cc1 the cytotoxicity call was “inactive”. In the case of C=CCNc1ncnc2c1cnn2C, the cytotoxicity call is reported as “inactive”. With C[C@H]1CN([C@@H](C)CO)C(=O)c2cc(C#CCN(C)C)cnc2O[C@@H]1CN(C)S(=O)(=O)c1cn(C)cn1 the cytotoxicity call was “inactive”. For C[C@@H]1CCCCO[C@H](CN(C)Cc2ccc3c(c2)OCO3)[C@H](C)CN([C@H](C)CO)C(=O)c2cc(NC(=O)c3ccccc3)ccc2O1, the cytotoxicity call was “inactive”. In the case of CCOC(=O)c1cnn2c(=O)cc(C)[nH]c12, the cytotoxicity call is reported as “inactive”. C[C@@H]1CN([C@@H](C)CO)C(=O)Cc2cc(NC(=O)Nc3ccc(F)cc3)ccc2O[C@H]1CN(C)CC1CCCCC1 was tested, and the cytotoxicity call was “inactive”. With COc1ccccc1CNC(=O)C[C@H]1C[C@@H]2c3cc(NC(=O)c4ccc5c(c4)OCO5)ccc3O[C@@H]2[C@H](CO)O1 the cytotoxicity call was “inactive”.

— the antibiotic and cytotoxicity screens of Wong et al. (2023)
